# The panel holds about 83,000 compounds, 20% with a hit somewhere; the sample as a whole holds those more often.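 96-well plates, one dose, 48 hours. Percent growth reported; active if below 10.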 Unmarked numbers belong to inactive results. Active and inactive are the calls of the source.
# Assays:
# Assay in all cases: NCI-60 one-dose screen, 48 h (100 = growth as untreated, 0 = no growth, -100 = all killed)
# Details in all cases: 10 µM unless noted
# DU-145 prostate = system: DU-145 prostate
# K-562 leukemia = system: K-562 leukemia
# MALME-3M melanoma = system: MALME-3M melanoma
# MDA-MB-231 breast = system: MDA-MB-231 breast
# RXF 393 renal = system: RXF 393 renal
# SF-268 CNS = system: SF-268 CNS
# SF-295 CNS = system: SF-295 CNS
# SF-539 CNS = system: SF-539 CNS
# UACC-257 melanoma = system: UACC-257 melanoma
# M14 melanoma = system: M14 melanoma
# HCT-15 colon = system: HCT-15 colon
# HT29 colon = system: HT29 colon
# SNB-75 CNS = system: SNB-75 CNS
# SNB-19 CNS = system: SNB-19 CNS
# U251 CNS = system: U251 CNS
# PC-3 prostate = system: PC-3 prostate
# SK-MEL-5 melanoma = system: SK-MEL-5 melanoma
# UACC-62 melanoma = system: UACC-62 melanoma
# LOX IMVI melanoma = system: LOX IMVI melanoma
# SK-MEL-28 melanoma = system: SK-MEL-28 melanoma
Compound,growth (DU-145 prostate),growth (K-562 leukemia),growth (MALME-3M melanoma),growth (MDA-MB-231 breast),growth (RXF 393 renal),growth (SF-268 CNS),growth (SF-295 CNS),growth (SF-539 CNS),growth (UACC-257 melanoma),growth (M14 melanoma),growth (HCT-15 colon),growth (HT29 colon),growth (SNB-75 CNS),growth (SNB-19 CNS),growth (U251 CNS),growth (PC-3 prostate),growth (SK-MEL-5 melanoma),growth (UACC-62 melanoma),growth (LOX IMVI melanoma),growth (SK-MEL-28 melanoma)
O=C(Nc1nc(-c2ccccc2Cl)cs1)c1cc(-c2ccc(Br)cc2)nc2ccccc12,69.3%,23.5%,75.1%,27.3%,59%,66.4%,34.4%,76.1%,29.5%,62.5%,61.6%,37.4%,96.8%,71%,46.1%,43.1%,27.9%,48.8%,50%,80.3%
C=C(C)[C@@H]1CC[C@]2(C(=O)OCCOCCOCC[P+](c3ccccc3)(c3ccccc3)c3ccccc3)CC[C@]3(C)[C@H](CC[C@@H]4[C@@]5(C)CC[C@H](OC(=O)C(Cl)Cl)C(C)(C)[C@@H]5CC[C@]43C)[C@@H]12,15.5%,-20.9% (active),-82.9% (active),-46.7% (active),-81.7% (active),4.59% (active),-82.1% (active),-20.2% (active),-27.9% (active),-80.9% (active),11.1%,5.74% (active),8.83% (active),17.6%,-5.68% (active),-23.4% (active),-99.1% (active),-39.3% (active),-91.3% (active),-43.9% (active)
N#Cc1c(-c2ccc(F)cc2)nc(N=Nc2c(O)[nH]c3ccccc23)nc1N1CCOCC1,69.1%,91.8%,63.7%,66%,62.8%,77.3%,70.2%,85.5%,77.8%,72.3%,66.9%,78.4%,22.5%,70.1%,27.4%,64.1%,64.7%,48.8%,74.9%,72.3%
COc1cc(/C=C/CO)cc(OC)c1O[C@@H]1O[C@H](CO)[C@@H](O)[C@H](O)[C@H]1O,110%,96.6%,102%,90.2%,100%,102%,98.7%,105%,96.3%,104%,101%,100%,94.9%,97.2%,96.1%,95.1%,98.9%,100%,96.1%,105%
N#Cc1c(-c2ccc(Cl)cc2)cc(-c2cc3ccccc3o2)nc1SCC(=O)c1ccc(Cl)cc1,121%,118%,90.6%,95.5%,116%,99.3%,90.1%,112%,112%,96.9%,91.4%,97.1%,76.7%,99.9%,93.8%,84.6%,100%,93.5%,91%,100%
CSc1nc(-c2ccco2)c2c(N)[nH]nc2n1,102%,85.6%,119%,99.1%,118%,104%,102%,97.5%,129%,120%,102%,93.6%,103%,110%,103%,101%,100%,92.2%,92.3%,112%
Nc1cc(N)c(S(=O)(=O)O)cc1N=Nc1cc([N+](=O)[O-])ccc1O,111%,80.8%,103%,103%,103%,102%,107%,102%,99.2%,100%,104%,102%,88.7%,98.8%,100%,87.1%,105%,92.1%,93.4%,102%
Cc1ccc(CS/C(=C\c2ccc([N+](=O)[O-])cc2)C(=O)c2ccc(F)cc2)cc1,91.2%,-0.821% (active),83.7%,60.5%,100%,74.6%,79.2%,98.1%,93.3%,40.8%,-6.39% (active),-20.1% (active),79.8%,34.6%,-20.4% (active),40.9%,62.7%,30.9%,-4.93% (active),93.5%
COc1cc(/C=C/C(=O)/C=C/c2cc3ccc(Cl)cc3[nH]c2=O)ccc1O,45.9%,23.2%,101%,45.9%,70.9%,72.2%,79.7%,105%,90.8%,54.1%,52.4%,5.63% (active),74.4%,76.5%,19.6%,56.2%,60.8%,53.1%,19.8%,98.8%
CC(=O)O[C@@H]1C[C@]2(C)[C@H]3[C@H](O)C[C@@H]4C5=CC(C)(C)CC[C@]5(C)CC[C@@]4(C)[C@]3(C)CC[C@H]2C(C)(C)[C@H]1O,107%,108%,107%,113%,111%,101%,104%,102%,110%,99.3%,100%,97.8%,91.6%,104%,97.6%,84.9%,114%,97.4%,98.7%,106%
CCN1CCC[C@H]1c1cc(O)c2c(c1OC)C[C@H]1C[C@H]3[C@H](N)C(=O)C(C(N)=O)=C(O)[C@@]3(O)C(=O)C1=C2O,1.87% (active),3.76% (active),-16.5% (active),-6.79% (active),-40.4% (active),2.64% (active),0.93% (active),-21% (active),-14.1% (active),-38.8% (active),1.67% (active),-4.51% (active),-4.69% (active),-0.511% (active),-8.89% (active),3.27% (active),-46% (active),-19% (active),-45.2% (active),-10.6% (active)
C=C1C(=O)O[C@H]2[C@H]1CC/C(COC(=O)/C=C/c1cccnc1)=C\CC[C@@]1(C)O[C@@H]21,13.1%,6.99% (active),-35.9% (active),38.7%,-9.04% (active),57.6%,84.4%,6.08% (active),28.9%,26.3%,3.01% (active),11.1%,72.2%,75.2%,57.7%,57.5%,68.2%,41.1%,30.7%,43.7%
Cc1ccn2c3c(c(C(=O)O)c2c1)C(=O)c1ccccc1C3=O,-55.7% (active),85.4%,-62.7% (active),77.2%,56.9%,80.3%,26.9%,65.8%,56.4%,-43.5% (active),58.8%,39.5%,87.8%,50.4%,74.9%,84.8%,-98.9% (active),0.126% (active),48.9%,46%
CCCCCCN1C(=O)CN=C1Nc1ccc2cc3ccc(NC4=NCC(=O)N4CCCCCC)cc3nc2c1,40.5%,-12.1% (active),71.5%,30.7%,11.6%,47.5%,82.7%,76.6%,103%,68.2%,49%,15.5%,61.7%,48.4%,22.1%,51%,82.6%,82.6%,-41.8% (active),85.9%
Cc1cc(C)nc(NS(=O)(=O)c2ccc(Nc3ccc4c5c(n(CCCN(C)C)c(=O)c4c3)-c3ccccc3C5=O)cc2)n1,69%,74.7%,102%,108%,115%,77.9%,83.3%,96.3%,108%,89.8%,90.3%,74.8%,79.5%,91%,75.3%,86.3%,85.6%,93.3%,72.6%,117%
Cn1nc(C(F)(F)F)c(-c2cc(C(F)(F)F)cc(C(F)(F)F)c2)c1-c1ccc(OCc2ccc(Cl)cc2)cc1O,20.6%,1.63% (active),-15.9% (active),-31.5% (active),-14.5% (active),16.6%,-22.6% (active),2.13% (active),-7.16% (active),6.3% (active),7.5% (active),3.77% (active),4.92% (active),22.6%,6.17% (active),10.7%,-36.6% (active),3.02% (active),6.23% (active),28%
NC(=O)CN1C(=O)c2ccccc2C1=O,101%,96%,97.5%,101%,114%,97.3%,95.3%,106%,106%,102%,100%,102%,86.4%,98.4%,103%,99.5%,99.2%,95.7%,103%,106%
Cc1cccc(C)c1NCc1nnc(-c2ccco2)o1,99.9%,100%,85.2%,79.7%,102%,93.5%,92.4%,97.7%,98.7%,99%,103%,93.9%,85.5%,101%,96.9%,81%,96.3%,90.1%,93.5%,110%
CSc1nc(-c2ccc(F)cc2)c(C#N)c(N2CCOCC2)n1,101%,92.9%,116%,92.5%,91.3%,93.5%,92.2%,94.9%,91.9%,107%,98.6%,92.3%,73.8%,92.9%,89.3%,89.9%,94.8%,78.9%,99.2%,101%
CCOCc1nc2ccccc2c(=O)[nH]1,107%,119%,89.6%,103%,117%,101%,99.6%,102%,108%,96.2%,97.2%,95.9%,99.2%,101%,102%,95.2%,104%,102%,99.8%,106%
CN1CC=C(c2cc(NC(=O)Nc3ccc(Oc4ccnc(NC(=O)C5CC5)c4)c(F)c3)cc(C(F)(F)F)c2)CC1,9.52% (active),-12.2% (active),-32.5% (active),-11.8% (active),-27.4% (active),-1.76% (active),-9.64% (active),-47.9% (active),-0.573% (active),-38.3% (active),5.35% (active),-13.6% (active),-76.4% (active),2.04% (active),-1.77% (active),3.71% (active),-43.9% (active),-22.1% (active),-46.5% (active),-1.25% (active)
c1ccc2nc(N3CCOCC3)c(N3CCCCC3)nc2c1,111%,90.5%,92.1%,97%,98%,95.2%,97.2%,99%,103%,105%,100%,96.1%,76.7%,93.9%,96.9%,90.8%,96.8%,83.1%,99.1%,109%
COc1cc(-c2csc(NC(=O)Nc3ccc(Cl)cc3)n2)cc(OC)c1OC,36.3%,9.22% (active),61.3%,45.5%,23.4%,51.2%,18%,48.8%,22.9%,21.1%,20.1%,36.1%,36.5%,24.3%,25.4%,3.63% (active),-37.8% (active),-7.54% (active),24.7%,41.1%
CC(=O)OCC1OC(OC2C(COC(C)=O)OC(OCCC[S-])C(OC(C)=O)C2OC(C)=O)C(OC(C)=O)C(OC(C)=O)C1OC(C)=O.[Au+].c1ccc(CN2[CH-]N(Cc3ccccc3)C(c3ccccc3)=C2c2ccccc2)cc1 (stereo not given),26.1%,4.75% (active),-8.9% (active),-34.7% (active),25.7%,40.1%,7.32% (active),35.6%,12.5%,25%,25.6%,15.7%,45.5%,23.2%,5.17% (active),17.7%,-12.6% (active),13.4%,11.3%,28.4%
CC1(C)Cc2c(Br)c(Br)c(Br)c(OCC(O)CN3CCOCC3)c2O1 (stereo not given),106%,44.1%,35%,83.2%,70.6%,105%,113%,92.9%,97.3%,94.5%,88.2%,64.6%,94%,100%,93.5%,9.22% (active),66.5%,94.6%,87.1%,137%
CCCCc1n(Cc2ccc3ccccc3n2)cc[n+]1Cc1ccc2ccccc2c1,25.1%,6.43% (active),-22.2% (active),-29.2% (active),-14.3% (active),19.3%,0.543% (active),14.3%,-32.7% (active),-16.9% (active),76.7%,-8.3% (active),15.7%,7.08% (active),5.73% (active),1.01% (active),-94.3% (active),-57.7% (active),-26.5% (active),0.554% (active)
CCCCc1n(Cc2ccc3ccccc3c2)c2ccccc2[n+]1Cc1ccc2ccccc2c1,-93.1% (active),-73.2% (active),-86.2% (active),-88.2% (active),-92.6% (active),-80.5% (active),-87.8% (active),-94.3% (active),-58.1% (active),-81.4% (active),-89.2% (active),-74.8% (active),-9.62% (active),-92.5% (active),-87.2% (active),-76.8% (active),-100% (active),-92.3% (active),-93.5% (active),-92.9% (active)
